# Laboratory results as given in publication PMC11062922 (Nature Chemical Biology, 2023).
# Read-outs that look alike come from different tables or passages of the source.
# Key:
# RET = conditions: read-out: apparent Kd, n = 1
# RPS6KA4 = conditions: read-out: apparent Kd, n = 1
# [1] = compound concentrations:100 nM and 1000 nM (sheet 'Lestaurtinib' of Supplementary Table 1),run:Lestaurtinib_02438_R1,Plate:MR008
# [2] = compound concentrations:100 nM and 1000 nM (sheet 'Lestaurtinib' of Supplementary Table 1),run:Lestaurtinib_02438_R3,Plate:MR008
# [3] = compound concentrations:100 nM and 1000 nM (sheet 'Lestaurtinib' of Supplementary Table 1),run:Lestaurtinib_02443_R1,Plate:MR009
# [4] = compound concentrations:100 nM and 1000 nM (sheet 'Lestaurtinib' of Supplementary Table 1),run:Lestaurtinib_02473_R3,Plate:MR010
# [5] = compound concentrations:100 nM and 1000 nM (sheet 'Lestaurtinib' of Supplementary Table 1),run:Lestaurtinib_02482_R3,Plate:MR011
# [6] = compound concentrations:100 nM and 1000 nM (sheet 'Lestaurtinib' of Supplementary Table 1),run:Lestaurtinib_02487_R2,Plate:MR012
# [7] = compound concentrations:100 nM and 1000 nM (sheet 'Lestaurtinib' of Supplementary Table 1),run:Lestaurtinib_02487_R3,Plate:MR012
# [8] = compound concentrations:100 nM and 1000 nM (sheet 'Lestaurtinib' of Supplementary Table 1),run:Lestaurtinib_02496_R1,Plate:MR013
# [9] = compound concentrations:100 nM and 1000 nM (sheet 'Lestaurtinib' of Supplementary Table 1),run:Lestaurtinib_02566_R1,Plate:MR014
# [10] = compound concentrations:100 nM and 1000 nM (sheet 'Lestaurtinib' of Supplementary Table 1),run:Lestaurtinib_02577_R1,Plate:MR016
# [11] = compound concentrations:100 nM and 1000 nM (sheet 'Lestaurtinib' of Supplementary Table 1),run:Lestaurtinib_02584_R3,Plate:MR017
# [12] = compound concentrations:100 nM and 1000 nM (sheet 'Lestaurtinib' of Supplementary Table 1),run:Lestaurtinib_02601_R2,Plate:MR018
substance,measurement,setting,value
Lestaurtinib,potency estimated from few doses,"RET; compound concentrations:100 nM and 1000 nM (sheet 'Lestaurtinib' of Supplementary Table 1),run:Lestaurtinib_02437_R2,Plate:MR007",146 nM
same,potency estimated from few doses,"RET; compound concentrations:100 nM and 1000 nM (sheet 'Lestaurtinib' of Supplementary Table 1),run:Lestaurtinib_02437_R3,Plate:MR007",23.5 nM
same,potency estimated from few doses,RET; [1],279 nM
same,potency estimated from few doses,"RET; compound concentrations:100 nM and 1000 nM (sheet 'Lestaurtinib' of Supplementary Table 1),run:Lestaurtinib_02438_R2,Plate:MR008",286 nM
same,potency estimated from few doses,RET; [2],304 nM
same,potency estimated from few doses,RET; [3],248 nM
same,potency estimated from few doses,"RET; compound concentrations:100 nM and 1000 nM (sheet 'Lestaurtinib' of Supplementary Table 1),run:Lestaurtinib_02443_R3,Plate:MR009",140 nM
same,potency estimated from few doses,"RET; compound concentrations:100 nM and 1000 nM (sheet 'Lestaurtinib' of Supplementary Table 1),run:Lestaurtinib_02473_R2,Plate:MR010",244 nM
same,potency estimated from few doses,RET; [4],60 nM
same,potency estimated from few doses,"RET; compound concentrations:100 nM and 1000 nM (sheet 'Lestaurtinib' of Supplementary Table 1),run:Lestaurtinib_02482_R1,Plate:MR011",239 nM
same,potency estimated from few doses,RET; [5],209 nM
same,potency estimated from few doses,RET; [6],140 nM
same,potency estimated from few doses,RET; [7],213 nM
same,potency estimated from few doses,RET; [8],219 nM
same,potency estimated from few doses,"RET; compound concentrations:100 nM and 1000 nM (sheet 'Lestaurtinib' of Supplementary Table 1),run:Lestaurtinib_02496_R3,Plate:MR013",141 nM
same,potency estimated from few doses,RET; [9],277 nM
same,potency estimated from few doses,"RET; compound concentrations:100 nM and 1000 nM (sheet 'Lestaurtinib' of Supplementary Table 1),run:Lestaurtinib_02566_R3,Plate:MR014",244 nM
same,potency estimated from few doses,"RET; compound concentrations:100 nM and 1000 nM (sheet 'Lestaurtinib' of Supplementary Table 1),run:Lestaurtinib_02572_R3,Plate:MR015",307 nM
same,potency estimated from few doses,RET; [10],242 nM
same,potency estimated from few doses,"RET; compound concentrations:100 nM and 1000 nM (sheet 'Lestaurtinib' of Supplementary Table 1),run:Lestaurtinib_02577_R2,Plate:MR016",142 nM
same,potency estimated from few doses,"RET; compound concentrations:100 nM and 1000 nM (sheet 'Lestaurtinib' of Supplementary Table 1),run:Lestaurtinib_02577_R3,Plate:MR016",218 nM
same,potency estimated from few doses,RET; [11],142 nM
same,potency estimated from few doses,RET; [12],235 nM
same,potency estimated from few doses,"RET; compound concentrations:100 nM and 1000 nM (sheet 'Lestaurtinib' of Supplementary Table 1),run:Lestaurtinib_02601_R3,Plate:MR018",62.4 nM
same,potency estimated from few doses,"RET; compound concentrations:100 nM and 1000 nM (sheet 'Lestaurtinib' of Supplementary Table 1),run:Lestaurtinib_02606_R1,Plate:MR019",211 nM
same,potency estimated from few doses,"RET; compound concentrations:100 nM and 1000 nM (sheet 'Lestaurtinib' of Supplementary Table 1),run:Lestaurtinib_02624_R1,Plate:MR020",141 nM
same,potency estimated from few doses,"RET; compound concentrations:100 nM and 1000 nM (sheet 'Lestaurtinib' of Supplementary Table 1),run:Lestaurtinib_02624_R3,Plate:MR020",229 nM
same,potency estimated from few doses,"RET; compound concentrations:100 nM and 1000 nM (sheet 'Lestaurtinib' of Supplementary Table 1),run:Lestaurtinib_02724_R1,Plate:MR021",275 nM
same,potency estimated from few doses,"RET; compound concentrations:100 nM and 1000 nM (sheet 'Lestaurtinib' of Supplementary Table 1),run:Lestaurtinib_02724_R2,Plate:MR021",268 nM
same,potency estimated from few doses,"RET; compound concentrations:100 nM and 1000 nM (sheet 'Lestaurtinib' of Supplementary Table 1),run:Lestaurtinib_02724_R3,Plate:MR021",153 nM
same,potency estimated from few doses,"RET; compound concentrations:100 nM and 1000 nM (sheet 'Lestaurtinib' of Supplementary Table 1),run:Lestaurtinib_02741_R1,Plate:MR023",279 nM
same,potency estimated from few doses,"RET; compound concentrations:100 nM and 1000 nM (sheet 'Lestaurtinib' of Supplementary Table 1),run:Lestaurtinib_02741_R2,Plate:MR023",279 nM
same,potency estimated from few doses,"RET; compound concentrations:100 nM and 1000 nM (sheet 'Lestaurtinib' of Supplementary Table 1),run:Lestaurtinib_02741_R3,Plate:MR023",315 nM
same,potency estimated from few doses,"RET; compound concentrations:100 nM and 1000 nM (sheet 'Lestaurtinib' of Supplementary Table 1),run:Lestaurtinib_02748_R1,Plate:MR024",135 nM
same,potency estimated from few doses,"RET; compound concentrations:100 nM and 1000 nM (sheet 'Lestaurtinib' of Supplementary Table 1),run:Lestaurtinib_02748_R2,Plate:MR024",269 nM
same,potency estimated from few doses,"RET; compound concentrations:100 nM and 1000 nM (sheet 'Lestaurtinib' of Supplementary Table 1),run:Lestaurtinib_02765_R1,Plate:MR026",320 nM
same,potency estimated from few doses,"RET; compound concentrations:100 nM and 1000 nM (sheet 'Lestaurtinib' of Supplementary Table 1),run:Lestaurtinib_02765_R3,Plate:MR026",323 nM
same,potency estimated from few doses,"RET; compound concentrations:100 nM and 1000 nM (sheet 'Lestaurtinib' of Supplementary Table 1),run:Lestaurtinib_02766_R3,Plate:MR027",258 nM
same,potency estimated from few doses,"RET; compound concentrations:100 nM and 1000 nM (sheet 'Lestaurtinib' of Supplementary Table 1),run:Lestaurtinib_02768_R3,Plate:MR028",135 nM
same,potency estimated from few doses,"RET; compound concentrations:100 nM and 1000 nM (sheet 'Lestaurtinib' of Supplementary Table 1),run:Lestaurtinib_02795_R2,Plate:MR022",286 nM
same,potency estimated from few doses,"RET; compound concentrations:100 nM and 1000 nM (sheet 'Lestaurtinib' of Supplementary Table 1),run:Lestaurtinib_02795_R3,Plate:MR022",300 nM
same,potency estimated from few doses,"RET; compound concentrations:100 nM and 1000 nM (sheet 'Lestaurtinib' of Supplementary Table 1),run:Lestaurtinib_02802_R1,Plate:MR029",137 nM
same,potency estimated from few doses,"RET; compound concentrations:100 nM and 1000 nM (sheet 'Lestaurtinib' of Supplementary Table 1),run:Lestaurtinib_02802_R3,Plate:MR029",34.2 nM
same,potency estimated from few doses,"RET; compound concentrations:100 nM and 1000 nM (sheet 'Lestaurtinib' of Supplementary Table 1),run:Lestaurtinib_03252_R1,Plate:MR032",253 nM
same,potency estimated from few doses,"RET; compound concentrations:100 nM and 1000 nM (sheet 'Lestaurtinib' of Supplementary Table 1),run:Lestaurtinib_03260_R3,Plate:MR033",277 nM
same,potency estimated from few doses,"RPS6KA4; compound concentrations:100 nM and 1000 nM (sheet 'Lestaurtinib' of Supplementary Table 1),run:Lestaurtinib_02339_R2,Plate:MR001",873 nM
same,potency estimated from few doses,"RPS6KA4; compound concentrations:100 nM and 1000 nM (sheet 'Lestaurtinib' of Supplementary Table 1),run:Lestaurtinib_02339_R3,Plate:MR001",1210 nM
same,potency estimated from few doses,"RPS6KA4; compound concentrations:100 nM and 1000 nM (sheet 'Lestaurtinib' of Supplementary Table 1),run:Lestaurtinib_02364_R2,Plate:MR002",886 nM
same,potency estimated from few doses,"RPS6KA4; compound concentrations:100 nM and 1000 nM (sheet 'Lestaurtinib' of Supplementary Table 1),run:Lestaurtinib_02367_R1,Plate:MR003",1240 nM
same,potency estimated from few doses,"RPS6KA4; compound concentrations:100 nM and 1000 nM (sheet 'Lestaurtinib' of Supplementary Table 1),run:Lestaurtinib_02367_R2,Plate:MR003",1330 nM
same,potency estimated from few doses,"RPS6KA4; compound concentrations:100 nM and 1000 nM (sheet 'Lestaurtinib' of Supplementary Table 1),run:Lestaurtinib_02367_R3,Plate:MR003",989 nM
same,potency estimated from few doses,"RPS6KA4; compound concentrations:100 nM and 1000 nM (sheet 'Lestaurtinib' of Supplementary Table 1),run:Lestaurtinib_02381_R1,Plate:MR004",884 nM
same,potency estimated from few doses,"RPS6KA4; compound concentrations:100 nM and 1000 nM (sheet 'Lestaurtinib' of Supplementary Table 1),run:Lestaurtinib_02407_R1,Plate:MR005",1340 nM
same,potency estimated from few doses,"RPS6KA4; compound concentrations:100 nM and 1000 nM (sheet 'Lestaurtinib' of Supplementary Table 1),run:Lestaurtinib_02407_R2,Plate:MR005",1630 nM
same,potency estimated from few doses,"RPS6KA4; compound concentrations:100 nM and 1000 nM (sheet 'Lestaurtinib' of Supplementary Table 1),run:Lestaurtinib_02422_R1,Plate:MR006",975 nM
same,potency estimated from few doses,"RPS6KA4; compound concentrations:100 nM and 1000 nM (sheet 'Lestaurtinib' of Supplementary Table 1),run:Lestaurtinib_02437_R1,Plate:MR007",1320 nM
same,potency estimated from few doses,RPS6KA4; [1],769 nM
same,potency estimated from few doses,RPS6KA4; [2],1350 nM
same,potency estimated from few doses,RPS6KA4; [3],864 nM
same,potency estimated from few doses,RPS6KA4; [4],1240 nM
same,potency estimated from few doses,"RPS6KA4; compound concentrations:100 nM and 1000 nM (sheet 'Lestaurtinib' of Supplementary Table 1),run:Lestaurtinib_02482_R2,Plate:MR011",1340 nM
same,potency estimated from few doses,RPS6KA4; [5],924 nM
same,potency estimated from few doses,"RPS6KA4; compound concentrations:100 nM and 1000 nM (sheet 'Lestaurtinib' of Supplementary Table 1),run:Lestaurtinib_02487_R1,Plate:MR012",680 nM
same,potency estimated from few doses,RPS6KA4; [6],745 nM
same,potency estimated from few doses,RPS6KA4; [7],950 nM
same,potency estimated from few doses,RPS6KA4; [8],877 nM
same,potency estimated from few doses,"RPS6KA4; compound concentrations:100 nM and 1000 nM (sheet 'Lestaurtinib' of Supplementary Table 1),run:Lestaurtinib_02496_R2,Plate:MR013",822 nM
same,potency estimated from few doses,RPS6KA4; [9],1360 nM
same,potency estimated from few doses,"RPS6KA4; compound concentrations:100 nM and 1000 nM (sheet 'Lestaurtinib' of Supplementary Table 1),run:Lestaurtinib_02566_R2,Plate:MR014",971 nM
same,potency estimated from few doses,"RPS6KA4; compound concentrations:100 nM and 1000 nM (sheet 'Lestaurtinib' of Supplementary Table 1),run:Lestaurtinib_02572_R2,Plate:MR015",1240 nM
same,potency estimated from few doses,RPS6KA4; [10],1370 nM
same,potency estimated from few doses,RPS6KA4; [11],1210 nM
same,potency estimated from few doses,RPS6KA4; [12],1330 nM
